In the supplement of paper PMC6607015:
Structures can show the parent of a compound that is named as a salt.

system: A431; test: filipin (cholesterol) integrated intensity within LBPA endosomes, Z-score; higher = more cholesterol in LBPA endosomes; conditions: compound concentration in added solution (µM; 5 µl added to 20 µl cells): 10; 18 h
Outline: (§1)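 HeLa MZ or A431 cells (3,500/well in 20 µl) were seeded onto 5 µl of 10 µM compound solution in duplicate 384-well imaging plates, incubated 18 h, then fixed in 4% PFA. Cells were stained with 6C4 anti-LBPA antibody, filipin, propidium iodide and CellTracker green, and four 20× images were taken per well. MetaXpress segmentation gave per-cell integrated LBPA or filipin intensity, either whole-cell or within LBPA endosomes. Values are Z-scores normalised in AcuityXpress.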

SMILES	filipin (z-score)
NCC1(CC(=O)O)CCCCC1 [Gabapentin]	-0.52
CC(=O)NC1CCSC1=O (racemic) [N-Acetyl-DL-homocysteine Thiolactone]	-0.405
NCCCNCCSP(=O)(O)O [Amifostine]	-0.572
CCN(CC)C(C)C(=O)c1ccccc1 (stereo not given) [Amfepramone hydrochloride]	-0.654
CCCC(C)C1(CC)C(=O)NC(=O)NC1=O (stereo not given) [Pentobarbital]	-0.553
O=[N+]([O-])O[C@H]1CO[C@H]2[C@@H]1OC[C@H]2O[N+](=O)[O-] [Isosorbide dinitrate]	-0.496
O[C@@H]1CCCC[C@H]1N1CCC(c2ccccc2)CC1 [L(-)-vesamicol hydrochloride]	-0.268
O=c1[nH]c2ccccc2n1CCCN1CCC(n2c(=O)[nH]c3cc(Cl)ccc32)CC1 [Domperidone]	2.09
O=P1(NCCCl)OCCCN1CCCl (stereo not given) [Ifosfamide]	-0.396
Cc1cccc(C)c1NC1=NCCCS1 [Xylazine]	-0.524
O=c1[nH]oc2c1CCNC2 [THIP Hydrochloride]	-0.413
CC[N+]1(C)CCCC(OC(=O)C(O)(c2ccccc2)c2ccccc2)C1 (stereo not given) [Pipenzolate bromide]	-0.297
N[C@@H]1C[C@H]1c1ccccc1 [Tranylcypromine hydrochloride]	-0.48
CN(C)C(=O)Oc1cc(OC(=O)N(C)C)cc(C(O)CNC(C)(C)C)c1 (stereo not given) [Bambuterol hydrochloride]	-0.64
C[C@H](N)[C@H](O)c1ccc(O)c(O)c1 [Levonordefrin]	-0.427
CO[C@]12C[C@@H](COC(=O)c3cncc(Br)c3)CN(C)[C@@H]1Cc1cn(C)c3cccc2c13 [Nicergoline]	3.09
C#C[C@]1(O)CC[C@H]2[C@@H]3CCC4=CC(=O)CCC4=C3C=C[C@@]21CC [Gestrinone]	-0.436
CC(C)(C)NCC(O)c1ccccc1Cl (stereo not given) [Tulobuterol]	-0.334

SMILES	filipin (z-score)
COc1cc2c(cc1OC)C(C)NCC2 (stereo not given)	-0.528
CC(C)C[C@H]1C(=O)N2CCC[C@H]2[C@]2(O)O[C@](NC(=O)[C@@H]3C=C4c5cccc6[nH]c(Br)c(c56)C[C@H]4N(C)C3)(C(C)C)C(=O)N12 [Bromocryptine mesylate]	0.487
O=C(CCCN1CCC2(CC1)C(=O)NCN2c1ccccc1)c1ccc(F)cc1 [Spiperone]	1.87
CN1C[C@H](CNC(=O)OCc2ccccc2)C[C@@H]2c3cccc4c3c(cn4C)C[C@H]21 [Metergoline]	4.03
CCN[C@@H](C)Cc1cccc(C(F)(F)F)c1 [Dexfenfluramine hydrochloride]	-0.444
CN1CCN(C(=O)OC2c3nccnc3C(=O)N2c2ccc(Cl)cn2)CC1 (stereo not given) [Zopiclone]	-0.406
C[N+]12CCC(CC1)C(OC(=O)C(O)(c1ccccc1)c1ccccc1)C2 (stereo not given) [Clidinium bromide]	-0.455
C[C@]12CCC(=O)C(O)=C1CC[C@@H]1[C@@H]2CC[C@]2(C)C(=O)CC[C@@H]12 [Formestane]	2.1
C[C@]12CCC(=O)C=C1CC[C@@H]1[C@@H]2C(=O)C[C@]2(C)C(=O)CC[C@@H]12 [Adrenosterone]	1
CCC1(CC)C(=O)C=CNC1=O [Pyrithyldione]	-0.527
CCn1cc(C(=O)O)c(=O)c2cc3c(cc21)OCO3 [Oxolinic acid]	-0.512
C=C1CC[C@@]2(O)[C@H]3Cc4ccc(O)c5c4[C@@]2(CCN3CC2CC2)[C@H]1O5 [Nalmefene hydrochloride]	-0.304
C[C@]12COC(=O)C[C@@H]1CC[C@@H]1[C@@H]2CC[C@@]2(C)[C@H]1CC[C@]2(C)O [Oxandrolone]	-0.429
C[C@]12N[C@H](Cc3ccccc31)c1ccccc12 [Dizocilpine maleate]	-0.361
S=C(NC1CCCCC1)N1CCC(c2cnc[nH]2)CC1 [Thioperamide maleate]	0.0582
CN1C(=O)CCS(=O)(=O)C1c1ccc(Cl)cc1 (stereo not given) [Chlormezanone]	-0.511
CN[C@@H]1[C@@H](O)[C@@H](O[C@@H]2[C@@H](O)[C@H](O[C@H]3O[C@H](CN)CC[C@H]3N)[C@@H](N)C[C@H]2N)OC[C@]1(C)O.CN[C@@H]1[C@@H](O)[C@@H](O[C@@H]2[C@@H](O)[C@H](O[C@H]3O[C@H]([C@@H](C)N)CC[C@H]3N)[C@@H](N)C[C@H]2N)OC[C@]1(C)O.CN[C@@H]1[C@@H](O)[C@@H](O[C@@H]2[C@@H](O)[C@H](O[C@H]3O[C@H]([C@@H](C)NC)CC[C@H]3N)[C@@H](N)C[C@H]2N)OC[C@]1(C)O [Gentamicine sulfate]	-0.535

system: HeLa MZ; test: as above; conditions: compound concentration in added solution (µM; 5 µl added to 20 µl cells): 10; 18 h
Outline: as §1

SMILES	filipin (z-score)
NCC1(CC(=O)O)CCCCC1 [Gabapentin]	-0.627
CC(=O)NC1CCSC1=O (racemic) [N-Acetyl-DL-homocysteine Thiolactone]	-0.461
NCCCNCCSP(=O)(O)O [Amifostine]	-0.603
CCN(CC)C(C)C(=O)c1ccccc1 (stereo not given) [Amfepramone hydrochloride]	-0.615
CCCC(C)C1(CC)C(=O)NC(=O)NC1=O (stereo not given) [Pentobarbital]	-0.624
O=[N+]([O-])O[C@H]1CO[C@H]2[C@@H]1OC[C@H]2O[N+](=O)[O-] [Isosorbide dinitrate]	-0.471
O[C@@H]1CCCC[C@H]1N1CCC(c2ccccc2)CC1 [L(-)-vesamicol hydrochloride]	-0.0101
O=c1[nH]c2ccccc2n1CCCN1CCC(n2c(=O)[nH]c3cc(Cl)ccc32)CC1 [Domperidone]	2.01
O=P1(NCCCl)OCCCN1CCCl (stereo not given) [Ifosfamide]	-0.611
Cc1cccc(C)c1NC1=NCCCS1 [Xylazine]	-0.0906
O=c1[nH]oc2c1CCNC2 [THIP Hydrochloride]	-0.582
CC[N+]1(C)CCCC(OC(=O)C(O)(c2ccccc2)c2ccccc2)C1 (stereo not given) [Pipenzolate bromide]	-0.211
N[C@@H]1C[C@H]1c1ccccc1 [Tranylcypromine hydrochloride]	-0.53
CN(C)C(=O)Oc1cc(OC(=O)N(C)C)cc(C(O)CNC(C)(C)C)c1 (stereo not given) [Bambuterol hydrochloride]	-0.586
C[C@H](N)[C@H](O)c1ccc(O)c(O)c1 [Levonordefrin]	-0.337
CO[C@]12C[C@@H](COC(=O)c3cncc(Br)c3)CN(C)[C@@H]1Cc1cn(C)c3cccc2c13 [Nicergoline]	0.446
C#C[C@]1(O)CC[C@H]2[C@@H]3CCC4=CC(=O)CCC4=C3C=C[C@@]21CC [Gestrinone]	-0.437
CC(C)(C)NCC(O)c1ccccc1Cl (stereo not given) [Tulobuterol]	-0.0322

SMILES	filipin (z-score)
COc1cc2c(cc1OC)C(C)NCC2 (stereo not given)	-0.121
CC(C)C[C@H]1C(=O)N2CCC[C@H]2[C@]2(O)O[C@](NC(=O)[C@@H]3C=C4c5cccc6[nH]c(Br)c(c56)C[C@H]4N(C)C3)(C(C)C)C(=O)N12 [Bromocryptine mesylate]	0.695
O=C(CCCN1CCC2(CC1)C(=O)NCN2c1ccccc1)c1ccc(F)cc1 [Spiperone]	2.13
CN1C[C@H](CNC(=O)OCc2ccccc2)C[C@@H]2c3cccc4c3c(cn4C)C[C@H]21 [Metergoline]	4.18
CCN[C@@H](C)Cc1cccc(C(F)(F)F)c1 [Dexfenfluramine hydrochloride]	-0.703
CN1CCN(C(=O)OC2c3nccnc3C(=O)N2c2ccc(Cl)cn2)CC1 (stereo not given) [Zopiclone]	-0.296
C[N+]12CCC(CC1)C(OC(=O)C(O)(c1ccccc1)c1ccccc1)C2 (stereo not given) [Clidinium bromide]	-0.364
C[C@]12CCC(=O)C(O)=C1CC[C@@H]1[C@@H]2CC[C@]2(C)C(=O)CC[C@@H]12 [Formestane]	1.15
C[C@]12CCC(=O)C=C1CC[C@@H]1[C@@H]2C(=O)C[C@]2(C)C(=O)CC[C@@H]12 [Adrenosterone]	0.731
CCC1(CC)C(=O)C=CNC1=O [Pyrithyldione]	-0.593
CCn1cc(C(=O)O)c(=O)c2cc3c(cc21)OCO3 [Oxolinic acid]	-0.645
C=C1CC[C@@]2(O)[C@H]3Cc4ccc(O)c5c4[C@@]2(CCN3CC2CC2)[C@H]1O5 [Nalmefene hydrochloride]	0.0741
C[C@]12COC(=O)C[C@@H]1CC[C@@H]1[C@@H]2CC[C@@]2(C)[C@H]1CC[C@]2(C)O [Oxandrolone]	-0.517
C[C@]12N[C@H](Cc3ccccc31)c1ccccc12 [Dizocilpine maleate]	-0.275
S=C(NC1CCCCC1)N1CCC(c2cnc[nH]2)CC1 [Thioperamide maleate]	0.431
CN1C(=O)CCS(=O)(=O)C1c1ccc(Cl)cc1 (stereo not given) [Chlormezanone]	-0.314
CN[C@@H]1[C@@H](O)[C@@H](O[C@@H]2[C@@H](O)[C@H](O[C@H]3O[C@H](CN)CC[C@H]3N)[C@@H](N)C[C@H]2N)OC[C@]1(C)O.CN[C@@H]1[C@@H](O)[C@@H](O[C@@H]2[C@@H](O)[C@H](O[C@H]3O[C@H]([C@@H](C)N)CC[C@H]3N)[C@@H](N)C[C@H]2N)OC[C@]1(C)O.CN[C@@H]1[C@@H](O)[C@@H](O[C@@H]2[C@@H](O)[C@H](O[C@H]3O[C@H]([C@@H](C)NC)CC[C@H]3N)[C@@H](N)C[C@H]2N)OC[C@]1(C)O [Gentamicine sulfate]	-0.682
